PubChem BioAssay (NCATS)
Records with an inconclusive call do not appear. The source made the active and inactive calls. Calls come from the whole dose curve; as a rule, active = well fitted curve in the direction sought with a large enough effect; inconclusive = small, poorly fitted or top-dose-only effect, or another doubt; inactive = no such curve, though single readings can be large; an effect the other way counts as inactive or inconclusive.

Assays:
[1] = biological target: Cellular tumor antigen p53 (Homo sapiens) (UniProt P04637); assay: Primary qHTS for small molecule compounds that upregulate eGFP-tagged delta133p53alpha (in N-terminal) cells. (AID 2060322); conditions: NCI-H358 eGFP-delta133p53alpha fluorescence, 24 h; activation: stronger effect = higher value;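 note: cells pre-induced with doxycycline then dosed without doxycycline; series mostly up to about 56 µM; 0% = DMSO vehicle and 100% = reference activator; nearly all actives have a fitted effect of over 75% in size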
Chain of Cellular tumor antigen p53 (Homo sapiens) (P04637 whole entry, looked up): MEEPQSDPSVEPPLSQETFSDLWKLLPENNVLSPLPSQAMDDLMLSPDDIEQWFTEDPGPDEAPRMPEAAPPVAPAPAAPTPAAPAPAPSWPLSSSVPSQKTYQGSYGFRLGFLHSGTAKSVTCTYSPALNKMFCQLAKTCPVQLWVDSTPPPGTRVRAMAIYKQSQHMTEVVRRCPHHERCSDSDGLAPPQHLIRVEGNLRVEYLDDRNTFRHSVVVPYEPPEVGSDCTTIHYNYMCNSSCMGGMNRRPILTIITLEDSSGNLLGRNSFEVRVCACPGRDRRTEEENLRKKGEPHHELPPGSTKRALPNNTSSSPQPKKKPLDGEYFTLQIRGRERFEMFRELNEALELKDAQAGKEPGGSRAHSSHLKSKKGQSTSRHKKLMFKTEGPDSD
Outline: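 NCI-H358 cells pre-induced 24 h with 10 ng/ml doxycycline for eGFP-delta133p53alpha, plated dox-free and exposed 24 h at 37C to titrated compounds. Fixed, Hoechst-stained; gated GFP peak intensity by laser scanning cytometry, normalized to DMSO (0%) and 57.5 uM 5-azacytidine (100%).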

[2] = biological target: Aldehyde dehydrogenase, mitochondrial (Homo sapiens) (UniProt P05091); assay: qHTS for Inhibitors of the Aldehyde Dehydrogenase Family (ALDH2) Primary screen (AID 2061308);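 note: plate controls were vehicle for no effect and reference inhibitor for full effect; nearly all actives have a fitted effect of over 55% in size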
[3] = biological target: Retinaldehyde dehydrogenase 3 (Homo sapiens) (UniProt P47895); assay: qHTS for Inhibitors of the Aldehyde Dehydrogenase Family (ALDH1A3) Primary screen (AID 2061315);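 note: plate controls were DMSO vehicle for no effect and reference inhibitor for full effect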

COC(=O)C(CC1(O)c2ccccc2N2C(=O)C(CC(C)C)NC21)n1cnc2ccccc2c1=O (stereo not given)
inactive: activation [1] -1.53% | Potency [2] | Potency [3]

N#Cc1ccc(-c2ccc(S(=O)(=O)Nc3cccc(N)n3)cc2)cc1
inactive: activation [1] 2.86% | Potency [2] | Potency [3]

C/C=C1\[C@H](O[C@@H]2O[C@H](CO)[C@@H](O)[C@H](O)[C@H]2O)OC=C(C(=O)OC)[C@H]1CC(=O)OC
inactive: activation [1] 4.46% | Potency [2] | Potency [3]

C=CC(C)(C)C12CC3C(=O)NC(Cc4cnc[nH]4)C(=O)N3C1Nc1ccccc12 (stereo not given)
inactive: activation [1] 13.4% | Potency [2] | Potency [3]

CC(=O)O[C@@H](C[C@@H]1C=C(C)C(=O)O1)[C@H](C)[C@H]1CCC2[C@@]3(C)CC[C@H](O[C@@H]4O[C@H](CO)[C@@H](O)[C@H](O)[C@H]4O[C@@H]4O[C@@H](C)[C@H](O)[C@@H](O)[C@H]4O)C(C)(C)C3CC[C@@]2(C)[C@@]12COC(=O)C2 (stereo not given in full)
inactive: activation [1] 1.79% | Potency [2] | Potency [3]

Cc1cc(CS(=O)(=O)c2ccccc2)cc(OCc2ccc(CN3CCCC3CO)cc2)c1 (stereo not given)
inactive: activation [1] 8.93% | Potency [2] | Potency [3]

CCNC(=O)NCCCOc1cccc(CN2CCCCC2)c1
inactive: activation [1] 15% | Potency [2] | Potency [3]

O=C1C=CC(O)(/C=C/C(=O)OC[C@H]2O[C@@H](Oc3ccc(O)cc3)[C@H](O)[C@@H](O)[C@@H]2O)C=C1
inactive: activation [1] 6.25% | Potency [2] | Potency [3]

C=CCc1cc(OC)c(OC(C)C(O)c2ccc(O)c(OC)c2)c(OC)c1 (stereo not given)
inactive: activation [1] 4.46% | Potency [2] | Potency [3]

OC1COC(OCC2OC(OCCc3ccccc3)C(O)C(O)C2O)C(O)C1O (stereo not given)
inactive: activation [1] -11.5% | Potency [2] | Potency [3]
